# Results taken from PubChem BioAssay AID686979 (National Center for Advancing Translational Sciences (NCATS), 2013).
# Among all 420,000 compounds or so, about 50,000 (12%) were called active. About 26% were inconclusive and are not listed. The entries come from a sample that favours actives as a whole. Unmarked numbers belong to inactive results. Calls come from the whole dose curve; as a rule, active = well fitted inhibition curve with a large enough effect; inconclusive = small, poorly fitted or top-dose-only effect; inactive = flat fitted curve, though single readings scatter.
# Experiment: qHTS for Inhibitors of human tyrosyl-DNA phosphodiesterase 1 (TDP1): qHTS in cells in presence of CPT; note: nearly all actives have a fitted effect of over 55% in size
# Details: chicken DT40 Tdp1-/-;hTDP1 cells + 20 nM CPT, ATP luminescence, 48 h; series mostly up to 46.2 µM; activity change, negative = growth inhibition: at the top concentration
# Summary of the method: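 Chicken DT40 Tdp1-/- cells stably complemented with human TDP1 were seeded at 400 cells/well in medium containing 20 nM camptothecin, exposed to pin-transferred compounds, and grown at 37 °C for at least 48 hr. Viability was read as ATP luminescence.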
# % is set by controls: 0 for no effect and ±100 for the full control effect; potency is the fitted concentration of half-maximal effect.
SMILES,"activity change, negative = growth inhibition",Potency
CCN(CC)S(=O)(=O)c1ccc(N2CCCC2)c(NC(=O)c2ccc([N+](=O)[O-])o2)c1,,23.1 µM (active)
Cc1sc2nc(SCCO)n(-c3ccccc3)c(=O)c2c1C,,13 µM (active)
CCCNC(=O)c1ccc2c(c1)ncn2-c1ccc(C)cc1C,,16.4 µM (active)
O=C(Cn1ccc2cc(S(=O)(=O)N3CCCC3)ccc21)NCc1ccccc1,-16.2%,
COc1ccc(C(=O)NC(=S)Nc2ccccc2N2CCN(S(C)(=O)=O)CC2)cc1OC,,12.6 µM (active)
NC(=O)Cn1cc(/C=N\NS(=O)(=O)c2ccccc2)c2ccccc21,-4.65%,
Cc1nn(C(=O)c2c(F)cccc2F)c(C)c1S(=O)(=O)N1CCOCC1,7.22%,
O=C(NNC(=O)c1cc(-c2ccccc2Cl)nc2ccccc12)c1csc(N2CCOCC2)n1,-20.9%,
O=C(O)CCn1cc(/C=C/C(=O)c2ccc(Cl)cc2)c(-c2cccc(Br)c2)n1,,20.6 µM (active)
COc1cc(NS(=O)(=O)c2ccc(NC(C)=O)cc2)cc(OC)c1,,14.6 µM (active)
CSc1nnc(C2CCCN(CC(=O)Nc3ccccc3N3CCOCC3)C2)n1C(C)C (centres undefined),-20%,
Cc1ccc(-n2nc3ccc(NC(=O)/C=C/c4ccco4)cc3n2)cc1C,,23.1 µM (active)
S=C(NNC(=S)NC1CC2CCC1C2)NC1CC2C=CC1C2 (centres undefined),-28.8%,
CCOC(=O)c1c(NC(=O)CNC2CCCc3ccccc32)sc(C(N)=O)c1C (centres undefined),,23.1 µM (active)
O=C(COc1ccc(Cl)cc1[N+](=O)[O-])N1CCCCC1,-12.8%,
CCN(CC)c1ccc(/C=N/NC(=O)CNC(=O)c2cccs2)cc1,2.32%,
O=[N+]([O-])c1ccc2c(c1)C(N1CCOCC1)/C(=C/C1(O)CCCCC1)O2 (centres undefined),1.25%,
O=C(CN1C(=O)CC(c2ccccc2)S(=O)(=O)c2ccccc21)NC1CCCC1 (centres undefined),-12.7%,
C=CCOc1cccc(C2C(C(=O)c3ccc(C)o3)=C(O)C(=O)N2CCN2CCOCC2)c1 (centres undefined),-22.3%,
Cc1ccccc1OCC(=O)Nc1nc(C)c(C(=O)N(C)C)s1,-13.6%,
COc1ccccc1CNc1nc2ccc(Cl)cc2n2cnnc12,8.74%,
CCOc1cc(/C=C(\C#N)C(=O)Nc2ccccc2C)ccc1OCc1cc(=O)n2nc(CC)sc2n1,-12.1%,

SMILES,"activity change, negative = growth inhibition",Potency
Cc1cccc(OCCC(=O)Nc2ccccc2C(N)=O)c1,,9.2 µM (active)
Cc1ccc(S(=O)(=O)N(CCc2ccccc2)c2ccc3c(c2)C2CC3CCN2C(=O)OCc2ccccc2)cc1 (centres undefined),,20.6 µM (active)
CC1(C)CC(=O)C=C(N2CCOCC2)C1,,inactive
O=C(Nc1ccccc1Cl)Nc1cccc2cccnc12,-28.4%,
COCCNC(=O)CSc1nc(N)c(NC(=O)c2ccco2)c(=O)[nH]1,3.53%,
CS(=O)(=O)N1CCc2cc(C(=O)Nc3ccccc3)ccc21,-7.48%,
COc1ccccc1Nc1nnc(SC(C)C(=O)NC2CC2)s1 (centres undefined),-28.6%,
O=C(Cc1cccs1)Nc1cccc(-c2nc3ccccc3[nH]2)c1,-13.9%,
CC(CCc1ccccc1)NCC(O)c1cccc([N+](=O)[O-])c1 (centres undefined),-4.34%,
Cc1csc(NC(=O)C2=COCCO2)n1,-2.18%,
CCOc1ccc(NC(=O)Cn2c(=O)n(CCCC(=O)NCc3ccc4c(c3)OCO4)c(=O)c3ccccc32)cc1,-2.1%,
CCOc1ccc(S(=O)(=O)NCc2ccc3c(c2)OCO3)cc1C,-0.545%,
CC1CCCC(N2CCN(C(=O)c3ccc(F)cc3)CC2)C1 (centres undefined),3%,
Cc1ccc(Cn2cc(CN3CC(N4CCN(C)CC4)CS3(=O)=O)nn2)cc1 (centres undefined),-11.1%,
COc1ccc(NC(=O)CN(C)CC(=O)Nc2cccc(C(F)(F)F)c2)cc1,-4%,
Cc1ccccc1NC(=O)c1c(NC(=O)c2ccccc2F)sc2c1CCC(C)C2 (centres undefined),6.23%,
O=C(CCNC(=O)c1ccccc1Cl)NN=Cc1ccco1,3.9%,
CCOc1ccc(CCN2C(=O)c3cccnc3C2=O)cc1OCC,1.97%,
COc1ccc(NC(=O)NN2CCN(C)CC2)c(OC)c1,2.16%,
CC1(C(=O)NNC(=S)NCC2CCCO2)CC1(Cl)Cl (centres undefined),,18.4 µM (active)
O=c1cc(CO)oc(CN2CCC(Cc3ccccc3)CC2)c1O,-6.74%,
Cc1[nH]n(-c2ccccc2)c(=O)c1N=Nc1ccccc1C(=O)N1CCCCC1,-4.43%,

SMILES,"activity change, negative = growth inhibition",Potency
Cc1c(Cl)cccc1NC(=S)N(Cc1ccccc1)Cc1cccnc1,-22.2%,
O=C(OCc1nnc(-c2ccccc2)o1)c1cc(=O)[nH]c2ccccc12,-0.538%,
CCOC(=O)c1c(C)c(C(=O)NCCc2ccc(S(N)(=O)=O)cc2)c(C)n1CC,-8.97%,
CC1CN(C(=O)CCC(=O)NCc2cccnc2)c2ccccc2O1 (centres undefined),-11.9%,
Cc1cccc(NC(=O)C2CCCN(C(=O)Nc3ccc(F)cc3)C2)c1C (centres undefined),-26.8%,
COC(=O)c1ccc(CN2C(=O)C(Cc3ccccc3)ON=C2c2ncccc2C)o1 (centres undefined),-16.6%,
Nn1c(SCC(=O)Nc2nccs2)nnc1-c1ccco1,7.48%,
CN(C)S(=O)(=O)c1cccc(NC(=O)COC(=O)C2(c3ccccc3F)CCCC2)c1,,18.4 µM (active)
COc1ccc(NC(=O)C2COc3ccccc3O2)cc1 (centres undefined),-1.97%,
COCCN1CCn2c(nc3cc(NS(C)(=O)=O)ccc32)C1,-0.0281%,
Nc1cc(N)nc(SCc2ccc(Cl)cc2)n1,7.24%,
Cc1ccc(-n2nc3c(=O)n(C(C)C(=O)NCc4ccc5c(c4)OCO5)nc(C)c3c2C)cc1 (centres undefined),,18.4 µM (active)
Cc1cccc(C)c1OCCN1CCOCC1,0.496%,
COC(=O)Cc1ccc(Oc2ncc(C(F)(F)F)cc2Cl)cc1,-15.1%,
Cc1nnsc1C(=O)NCc1c(F)cccc1Cl,-1.82%,
CNC(=O)c1ccc(CN(C)C(=O)c2cc(C3CC3)nc3c2cnn3C(C)C)cc1,-22.5%,
O=C(OCC(=O)N1CCOCC1)c1ccc(N2CCOCC2)c([N+](=O)[O-])c1,17.7%,
CCNC(=O)COc1cc(C)c(Br)c(C)c1,-8.79%,
CN(C)/C=C/C(=O)c1ccccc1F,-1.6%,
Cc1ccc(C(=O)Oc2coc(CSc3nnc(NC(=O)c4cccs4)s3)cc2=O)cc1C,-13.4%,
